This test in a line: enhancers of NK cell killing of ovarian tumor cells, primary screen, imaging, OVCAR3, primary NK cells, calcein-AM imaging (AID 1508625).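 Note: compound given to NK cells 16 h before adding targets at 1.5 to 1 ratio.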 As to conditions: OVCAR3 lysis by primary NK cells, at 5 µM; z-score: measured here: robust Z-score, single-point normalisation.

For the molecule `O=C(c1ccc(Cn2c(=S)[nH]c3cc4c(cc3c2=O)OCO4)cc1)N1CCC(N2CCCCC2)CC1`, the corrected activity, negative = more killing was -3.36% and the z-score was -0.889.

For `CCOC(=O)c1ccc(NC(=O)c2cnc3n(c2=O)CCS3)cc1`, the corrected activity, negative = more killing is -6.64% and the z-score is -2.11.

As to `Cc1ccc(-n2c(C)cc(C(=S)N3CCOCC3)c2C)cc1Cl`, the corrected activity, negative = more killing is -4.03% and the z-score was -1.54.

Take `COC(=O)c1ccc(-n2nnnc2SCC(=O)Nc2ccc(F)cc2)cc1`: the corrected activity, negative = more killing is -6.69% and the z-score is -2.

In the case of `CC1=C(C(=O)Nc2cccc(Cl)c2)C(c2cccc(Cl)c2)NC(=O)N1` (stereo unspecified), the corrected activity, negative = more killing is -1.94% and the z-score is -0.84.

In the case of `Cc1cc(C)cc(NS(=O)(=O)c2ccc3[nH]cc(C(=O)NCc4cccs4)c(=O)c3c2)c1`, the corrected activity, negative = more killing is -6.12% and the z-score was -1.5.

Take `CC(C)c1ccc(OCC(=O)Nc2ccc3c(c2)OCCO3)cc1`: the corrected activity, negative = more killing is -2.45% and the z-score was -0.869.

For the molecule `O=C(NN=Cc1ccccc1Cl)C(=O)Nc1cccc(C(F)(F)F)c1`, the corrected activity, negative = more killing is -2.13% and the z-score is -0.904.

`CC1C2CCCN2CCN1Cc1cccc(Oc2ccccc2)c1` (stereo unspecified): the corrected activity, negative = more killing was -1.23% and the z-score is -0.537.

Turning to `COc1ccc(N(CC(=O)Nc2c(C)n(C)n(-c3ccccc3)c2=O)S(C)(=O)=O)c(OC)c1`, the corrected activity, negative = more killing is -0.645% and the z-score is -0.246.

With `Cc1ccc(-n2c(SCC(=O)Nc3cccc(F)c3)nc3c(c2=O)SCC3)cc1`, the corrected activity, negative = more killing is -3.47% and the z-score was -0.864.

Take `COc1ccc(-c2nocc2C(N)=O)cc1OC`: the corrected activity, negative = more killing was -3.72% and the z-score was -1.63.

As to `COc1ccc(C2=NN(c3nc(-c4ccc(OC)c(F)c4)cs3)C(c3ccco3)C2)cc1` (stereo unspecified), the corrected activity, negative = more killing is -2.68% and the z-score is -1.01.

With `Clc1cccc(N2CCN(Cc3cn4c(-c5cccc(Br)c5)nnc4s3)CC2)c1`, the corrected activity, negative = more killing is -6.72% and the z-score is -1.91.

In the case of `O=C1C(=O)N(CO)C(c2ccccc2)C1=C(O)c1ccccc1` (stereo unspecified), the corrected activity, negative = more killing is -3.26% and the z-score is -1.23.

Consider `Cc1c(NC(=O)CCCCCN2C(=O)c3ccccc3C2=O)c(=O)n(-c2ccccc2)n1C`, for which the corrected activity, negative = more killing is -6.57% and the z-score was -2.47.

Consider `COC(=O)c1cc2nc(-c3ccccc3)cc(C)n2n1`, for which the corrected activity, negative = more killing was -2.69% and the z-score was -1.39.

Consider `O=C1c2ccccc2C(=O)N1C1C(=O)N(c2cccc(C(F)(F)F)c2)C1c1ccc(F)cc1` (stereo unspecified), for which the corrected activity, negative = more killing was -1.28% and the z-score was -0.397.

Consider `CCOC(=O)c1conc1-c1cccs1`, for which the corrected activity, negative = more killing is -0.622% and the z-score is -0.198.

Take `CCCSc1nc2c([nH]c3ccccc32)c(=O)n1-c1ccc(OC)cc1`: the corrected activity, negative = more killing is -5.59% and the z-score was -1.39.

For `CCCCn1c(=S)[nH]c2cc3ccccc3cc2c1=O`, the corrected activity, negative = more killing is -1.52% and the z-score is -0.403.

On to `Cc1ccccc1-n1nnnc1C(c1ccccc1)N(C)Cc1ccc(Cl)c(Cl)c1` (stereo unspecified), for which the corrected activity, negative = more killing is -1.59% and the z-score was -0.695.

Take `COc1cc(C=Nc2ccc(Oc3ccccc3)cc2)ccc1OC(C)=O`: the corrected activity, negative = more killing was -3.39% and the z-score is -1.34.

For the molecule `CCCNC(=O)C(=O)Nc1ccc(C(C)C)cc1`, the corrected activity, negative = more killing was -1.6% and the z-score was -0.603.

Take `O=C(CCCN1C(=O)c2cccc3cccc(c23)C1=O)NCCO`: the corrected activity, negative = more killing was -1.75% and the z-score was -0.651.

`CC(C)OC(=O)CN1CCCN(S(=O)(=O)c2ccc(F)cc2)CC1`: the corrected activity, negative = more killing is -3.05% and the z-score is -0.969.

For the molecule `Cc1[nH]c2ccccc2c(=O)c1CN(C)Cc1ccccc1`, the corrected activity, negative = more killing is 0.566% and the z-score is 0.175.

For the molecule `COc1ccccc1OCc1cccc([N+](=O)[O-])c1`, the corrected activity, negative = more killing was -5.65% and the z-score was -3.15.

Consider `COc1cc(NC(=O)C(C)Oc2cccc(Cl)c2)cc(OC)c1` (stereo unspecified), for which the corrected activity, negative = more killing was -3.89% and the z-score was -2.16.

Take `CN1C(=O)c2ccccc2C(C(=O)NCCCN2CCCCCC2)C1c1cccs1` (stereo unspecified): the corrected activity, negative = more killing was -5.67% and the z-score is -1.41.

Consider `Cc1ccc(N2CC(C(=O)Nc3cccc(C)n3)CC2=O)cc1` (stereo unspecified), for which the corrected activity, negative = more killing was -3% and the z-score is -1.13.

Turning to `COc1ccc(-c2nn(-c3ccccc3)cc2C(=O)OCc2ccccc2)cc1`, the corrected activity, negative = more killing was -2.27% and the z-score is -1.22.

Take `CC(C)NC(=O)CC(=O)NN=C1CCCC1`: the corrected activity, negative = more killing was -6.06% and the z-score is -2.58.

Consider `Cc1c(C(=O)NCCc2ccccc2)oc2ccc(S(=O)(=O)N3CCCC3)cc12`, for which the corrected activity, negative = more killing is -4.9% and the z-score is -1.22.

Take `Cc1ccc(S(=O)(=O)NCc2cc(-c3nn(C)c(=O)c4ccccc34)ccc2C)cc1`: the corrected activity, negative = more killing was -2.25% and the z-score is -0.924.

Consider `Cc1cc2nc3sc(=Cc4ccc(Cl)cc4Cl)c(=O)n3c2cc1C`, for which the corrected activity, negative = more killing is -1.46% and the z-score was -0.755.

As to `CCOc1ccc(-c2cc(=O)c3ccccc3o2)cc1`, the corrected activity, negative = more killing is -6.12% and the z-score was -2.28.

In the case of `COc1cccc(C(=O)N2CCN(CC3CC=CCC3)CC2)c1OC` (stereo unspecified), the corrected activity, negative = more killing is -3.28% and the z-score was -1.46.

In the case of `CC(=NNC(=S)Nc1cccc(C)c1)c1cccc(N)c1`, the corrected activity, negative = more killing was -5.28% and the z-score is -2.08.

Regarding `O=c1c2cc3c(cc2nc(SCc2cccc(F)c2)n1Cc1ccco1)OCO3`, the corrected activity, negative = more killing was -3.76% and the z-score is -0.995.

As to `Cc1ccc(C(=O)Nc2cccc(C(=O)O)c2)cc1S(=O)(=O)Nc1ccc(Br)cc1`, the corrected activity, negative = more killing was -15% and the z-score was -3.16.

Take `CCc1ccc(NC(=O)c2ccccc2NC(=O)c2cccc(OC)c2)cc1`: the corrected activity, negative = more killing is 1.91% and the z-score is 1.06.

As to `CN(C)c1ccc(C=CC=C2SC(=S)N(Cc3ccccc3)C2=O)cc1`, the corrected activity, negative = more killing was -3.62% and the z-score was -1.88.

`CCN(C(=O)c1cc2c(=O)n3cccc(C)c3nc2s1)c1ccccc1`: the corrected activity, negative = more killing is -6.23% and the z-score was -1.77.

Take `CCOc1ccc(-n2c(SCc3ccccc3Cl)nc3c(c2=O)SCC3)cc1`: the corrected activity, negative = more killing was -3.11% and the z-score was -0.774.

As to `CC(=O)c1cccc(NC(=O)CSc2ccc(Cl)cc2)c1`, the corrected activity, negative = more killing is -1.79% and the z-score is -0.668.

Consider `CC1(C)CC(=O)C(CCC(=O)c2ccccc2)C(C)(C)N1` (stereo unspecified), for which the corrected activity, negative = more killing was -2.46% and the z-score was -0.733.

Regarding `COc1ccc(C2=NN(C(=O)c3ccc(Br)o3)C(c3ccc(N(C)C)cc3)C2)cc1OC` (stereo unspecified), the corrected activity, negative = more killing is -3.55% and the z-score is -1.9.

In the case of `CCCCNC(=O)c1cc(Nc2ccc(CC)cc2)nc2ccccc12`, the corrected activity, negative = more killing was -8.29% and the z-score was -2.03.

Regarding `CCOC(=O)C(Cc1ccccc1)C(=O)N(C1CCCCC1)C1CCCCC1` (stereo unspecified), the corrected activity, negative = more killing is -3.39% and the z-score was -1.82.

Turning to `O=[N+]([O-])c1ccc(Nc2ncnc3ccccc23)cc1`, the corrected activity, negative = more killing was -1.89% and the z-score was -1.01.

For the molecule `O=C1C2CC=C(Cl)CC2C(=O)N1CC1OCCc2ccccc21` (stereo unspecified), the corrected activity, negative = more killing was -3.37% and the z-score was -1.29.

Turning to `COc1ccc(N2CCN(C(=O)c3ccc4ccccc4n3)CC2)cc1`, the corrected activity, negative = more killing was -1.53% and the z-score is -0.85.

Turning to `Cc1c(C(=O)Nc2cccc([N+](=O)[O-])c2)sc2ncn(CC(=O)N3CCOCC3)c(=O)c12`, the corrected activity, negative = more killing is -2.14% and the z-score is -0.779.

In the case of `COc1cccc(CCNc2ccc(N3C(=O)C4CCC(C)CC4C3=O)cc2[N+](=O)[O-])c1` (stereo unspecified), the corrected activity, negative = more killing is -3.2% and the z-score is -1.17.

On to `COc1cc(C(=S)N2CCCCC2)cc(OC)c1OC(=O)c1cccc2ccccc12`, for which the corrected activity, negative = more killing is -9.1% and the z-score was -3.43.

With `Cc1cc(NC(=O)CSc2nc3ccc(Br)cc3c3nc4ccccc4n23)no1`, the corrected activity, negative = more killing is -5.14% and the z-score was -1.36.

On to `CCOC(=O)c1c(NC(=O)c2ccccc2F)sc(C(=O)Nc2cccc(Cl)c2)c1C`, for which the corrected activity, negative = more killing was -1.46% and the z-score is -0.517.

Turning to `Cc1ccccc1C(=O)Nc1ccc(C(=O)O)cc1NC(=O)c1ccccc1C`, the corrected activity, negative = more killing was -0.368% and the z-score was -0.197.

For the molecule `CCOc1ccccc1NC(=O)CC1Sc2ccc(C(F)(F)F)cc2NC1=O` (stereo unspecified), the corrected activity, negative = more killing was -3.99% and the z-score was -2.14.

As for `CCOC(=O)Cc1c(C)nc2cc(-c3ccc(C(C)(C)C)cc3)[nH]n2c1=O`, the corrected activity, negative = more killing was -7.93% and the z-score is -2.37.

Take `COc1ccc(C(=O)NC23CC4CC(CC(C4)C2)C3)c(OC)c1`: the corrected activity, negative = more killing was -4.55% and the z-score is -1.79.

`CCOC(=O)Cc1ccc(N(Cc2ccccc2)S(=O)(=O)c2cc(C)ccc2C)cc1`: the corrected activity, negative = more killing was -11.3% and the z-score is -3.06.

On to `Cn1c(SCC(=O)Nc2cccc3ccccc23)nc2c([nH]c3ccccc32)c1=O`, for which the corrected activity, negative = more killing is -9.34% and the z-score was -2.32.

Take `CCc1ccc(-n2c(CCC(=O)O)ccc2-c2ccc(F)cc2)cc1`: the corrected activity, negative = more killing is -1.11% and the z-score was -0.331.

With `Cc1cc(=O)oc2ccc(Oc3ccc(C#N)cc3[N+](=O)[O-])cc12`, the corrected activity, negative = more killing is -0.59% and the z-score was -0.183.

On to `COc1cc(C=C2C=C(c3ccc(C)cc3)OC2=O)cc(OC)c1OC`, for which the corrected activity, negative = more killing is -0.351% and the z-score is -0.181.

Take `Cc1c(Cl)cccc1N=Cc1ccc(O)cc1`: the corrected activity, negative = more killing was -1.33% and the z-score is -0.563.

For `CC(C)(C)c1ccc(C(=O)Nc2ccc(Cl)c(NC(=O)c3ccccc3)c2)cc1`, the corrected activity, negative = more killing is -4.21% and the z-score was -1.49.

As to `NC(=O)c1ccccc1NC(=O)c1ccc(-c2cccc(Cl)c2)o1`, the corrected activity, negative = more killing was -6.51% and the z-score is -1.94.

In the case of `CC(C)(C)NC(=O)C(=O)NN=Cc1cccc(Br)c1`, the corrected activity, negative = more killing was -4.27% and the z-score is -1.82.

Regarding `CCc1cccc(NC(=O)CN(C)S(=O)(=O)c2cccs2)c1`, the corrected activity, negative = more killing was -4.79% and the z-score was -1.36.

As for `COc1ccccc1N1C(=O)C2C(C(C)=O)=NN(c3ccc(Cl)cc3)C2C1=O` (stereo unspecified), the corrected activity, negative = more killing is -1.87% and the z-score was -0.704.

Consider `c1nc(N2CCCCCC2)c2[nH]cnc2n1`, for which the corrected activity, negative = more killing was -0.464% and the z-score was -0.115.

As to `O=C1CCC(=O)N1c1ccc(NCc2ccc(Cl)cc2)c([N+](=O)[O-])c1`, the corrected activity, negative = more killing was -4.48% and the z-score was -1.63.

With `CCOc1ccccc1C(=O)Nc1ccc(S(=O)(=O)N2CCCCC2C)cc1` (stereo unspecified), the corrected activity, negative = more killing was -4.3% and the z-score was -1.33.

Regarding `CC(C)c1ccc(NC(=O)c2cc(S(=O)(=O)N3CCN(c4ccccc4)CC3)ccc2F)cc1`, the corrected activity, negative = more killing is -8.98% and the z-score is -2.42.

Regarding `Cc1ccc(OCCN2CCNCC2)c(Br)c1`, the corrected activity, negative = more killing is -2.45% and the z-score was -1.36.

Source of the values: PubChem BioAssay AID1508625 (Wald Lab, School of Medicine, Case Western Reserve …, 2021).
